HSF1 activator: HSF-1 activators, primary screen, NIH3T3-HGL cells, MG132 stress, luminescence, single point. hit rate 1.7% among 300,000. activation, % at 9 µM. NIH3T3-HGL HSF-1 luciferase reporter, 8 h; 100% = twice DMSO control signal;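 active means mean replicate activation of at least 50% with a set share of replicates each reaching 50%; inconclusive means only one of those two conditions met; inactive means mean below 50% and too few replicates reaching it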;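 further: 0% = median of the neutral control wells and 100% = twice that signal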
esBAF inh: Bmi1 luciferase reporter increase in mESCs, primary screen, esBAF inhibitor project, mouse ES cells, Bmi1 luciferase knock-in, single point. 24 h; 100% = twice the neutral-well signal. reporter increase, % at 12.5 µM. hit rate 2% among 350,000; in the data active means activation above about 40%; inconclusive means no clear call, values can overlap the other calls;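 further: 0% = median of the plate's neutral control wells and 100% = double that signal; a rise in the Bmi1 reporter signal indicates esBAF inhibition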
HSF1 inh: HSF1 inhibitors in luciferase reporter cells, primary screen, cell-based, NIH3T3, luminescence | NIH3T3-HGL HSE-luciferase, MG132-induced, luminescence 8 h; hits give low values | hit rate 0.77% among 300,000 | AID 2098, 2009 | activity change, negative = inhibition, % at 7.5 µM (by protocol);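 active means more than half of replicate wells show activity change below -50%, luminescence cut by over half; inconclusive means some wells, but at most half, below -50%; inactive means no replicate well below -50%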;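 further: luciferase reports HSF-1 transcriptional activity via heat shock element; 0% = median of DMSO wells and -100% = zero luminescence signal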
MITF act: activators of MITF-driven TRPM1 promoter reporter, primary screen, cell-based, SK-MEL-5, luciferase, single point; hit rate 0.75% among 300,000; activation, % at 12.5 µM; SK-MEL-5 TRPM1-promoter luciferase, 24 h; % of positive control, neutral wells = 0;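 active means mean activation of at least 80% with every replicate also reaching 80%; inconclusive means mean reaches 80% but some replicate falls short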;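 further: 0% = neutral control wells and 100% = parthenolide positive control wells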
Wnt act: Wnt/beta-catenin pathway activators, primary screen, cell-based, plate reader, single point; Wnt/beta-catenin reporter cell assay, activator; activation, % at 9.35 µM; hit rate 1.2% among 300,000; AID 743398, 2014; in the data active means activation above about 30%, passing the limit was not always enough; inconclusive means no clear call, values can overlap the other calls;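 further: 0% = neutral control wells and 100% = positive control wells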
Active calls of the source: *; ? = inconclusive; nt = no result given. An excerpt weighted towards active compounds, which were near 3.8% of everything screened.

SMILES	HSF1 activator	esBAF inh	HSF1 inh	MITF act	Wnt act
COC(=O)c1c(-c2ccc(S(C)(=O)=O)cc2)sc2cc(OC)ccc12	nt	45*	nt	58	?
CCOc1ccc(-n2cc(C(=O)N3CCC(C)CC3)c3cc(OC)c(OC)cc3c2=O)cc1	66*	9	23	2	-6
CN1c2ccc(-c3ccccc3)cc2[C@@H]2[C@@H](CCN2C(=O)Nc2ccccc2F)[C@@H]1CO	nt	-7	nt	nt	nt
C[C@@H]1CN([C@H](C)CO)C(=O)c2cccc(NC(=O)c3nc4ccccc4s3)c2O[C@H]1CN(C)C(=O)Nc1ccc(C(F)(F)F)cc1	nt	2	nt	nt	nt
CCCC(=O)N1CCN(c2ccc(NC(=O)c3cc4ccccc4o3)cc2Cl)CC1	-78	-13	-79*	-61	nt
COc1ccc(-n2ncc3c(NCCN4CCOCC4)ncnc32)cc1	6	nt	-3	29	nt
COC(=O)c1ccccc1NC(=O)Nc1cc(C)ccn1	24	6	2	9	2
Cc1cnc(C(=O)Nc2ccc(C(C)C)cc2)cn1	47	nt	13	131*	39*
CCC(=O)N1[C@H](CO)[C@@H](c2ccc(-c3ccc(F)cc3)cc2)[C@@H]1CNC(C)=O	nt	2	nt	nt	nt
O=C(CCCc1ccccc1)c1ccccc1	37	23	20	92*	31*
COCC#Cc1cnc2c(c1)C(=O)N([C@@H](C)CO)C[C@@H](C)[C@@H](CN(C)C(=O)CCN1CCCCC1)O2	nt	-1	nt	nt	nt
CC1=NN(C(N)=S)C(=O)C1N=Nc1ccc([N+](=O)[O-])cc1 (stereo unspecified)	21	76*	26	48	nt
O=C(NN=C1CCCC1)c1ccccc1O	-8	75*	-10	nt	-1
CCC(=O)N1[C@@H]2c3ccc(C4=CCCC4)c(=O)n3C[C@H]1[C@H](CO)[C@H]2C(=O)N[C@@H](C)c1ccccc1	nt	-6	nt	nt	nt
CCCNC(=O)Nc1ccc2c(c1)OC[C@@H](C)N(Cc1ccccn1)C[C@@H](C)[C@H](OC)CN(C)C2=O	nt	-4	nt	nt	nt
COc1ccccc1OCC(=O)Nc1ccccc1C(=O)N1CCCCC1	-9	nt	-9	3	0
CO[C@@H]1CN(C)C(=O)c2cc(NC(C)=O)ccc2OC[C@H](C)N(Cc2ccccc2F)C[C@H]1C	nt	0	nt	nt	nt
O=C(Nc1ccc(F)cc1)c1ccc2nc[nH]c2c1	-16	nt	7	26	4
C[C@H](CO)N1C[C@H](C)[C@@H](CN(C)C(=O)Nc2ccccc2)Oc2ccc(NS(C)(=O)=O)cc2CC1=O	nt	-4	nt	nt	nt
Oc1ccc(/C=N/Nc2ccc(C(F)(F)F)cn2)c(O)c1	10	nt	15	-1	5
COc1ccc(C2c3ccc(O)cc3Oc3ncn(Cc4ccco4)c(=N)c32)cc1 (stereo unspecified)	75*	-5	35	-7	2
CCN(C(=O)COC(=O)CCOc1ccccc1)c1c(N)n(Cc2ccccc2)c(=O)[nH]c1=O	nt	-7	nt	-4	0
COc1cc(/C=N/Nc2ccccn2)ccc1OCC(C)C	24	?	17	90*	7
Cc1cc(C(=O)Nc2cccc3c2O[C@H](CN(C)S(=O)(=O)c2c(C)noc2C)[C@H](C)CN([C@@H](C)CO)C3=O)n(C)n1	nt	-1	nt	nt	nt
C#CCOC(=O)CCCC(=O)Nc1ccccc1OC	-1	0	-2	1	50*
SMILES	HSF1 activator	esBAF inh	HSF1 inh	MITF act	Wnt act
CC(C)NC(=O)NC(=O)COc1ccc(Br)cc1Br	87*	nt	70	36	25
CN1CCN(C(=O)c2cc([N+](=O)[O-])cc([N+](=O)[O-])c2)CC1	-72	-8	-64*	nt	-2
COc1ccc(C2=NNC(c3cccs3)=Nc3ccc(OC)cc32)cc1	9	64*	6	0	nt
Cc1ccc(NC(=O)c2cccc3ccccc23)cc1	31	61*	13	nt	-1
CC(=O)c1cccc(NC(=O)c2ccc3ccccc3c2)c1	55*	3	36	?	27
CCC(CC)c1nnc(NC(=O)C23CC4CC(CC(NC(C)=O)(C4)C2)C3)s1	-7	9	-9	-14	-1
O=C(Nc1ccccn1)C12CC3CC(C1)CC(C(=O)Nc1ccccn1)(C3)C2	6	nt	3	8	-2
COc1ccc(NC(=O)N(C)C[C@@H]2Oc3ncc(-c4ccc(C#N)cc4)cc3C(=O)N([C@@H](C)CO)C[C@@H]2C)cc1	nt	3	nt	nt	nt
COc1ccc(C2=NOC(CN3C(=O)c4ccccc4S3(=O)=O)C2)cc1 (stereo unspecified)	72*	23	40	72	nt
O=[N+]([O-])c1cccc(/C=C/c2ccc3cccc(O)c3n2)c1	-18	34	-6	7	-3
CCCN1C[C@H](C)[C@@H](OC)CN(C)C(=O)c2ccc(NC(=O)c3ccccc3)cc2OC[C@H]1C	nt	2	nt	nt	nt
C[C@H]1CCCCO[C@@H](CN(C)C)[C@@H](C)CN([C@@H](C)CO)C(=O)c2cc(NC(=O)c3ccccc3)ccc2O1	nt	2	nt	nt	nt
COc1ccc(OC)c(Nc2nc3ccc(C)cc3n3cnnc23)c1	74*	-3	19	nt	-1
CC(C)C(=O)Nc1ccc(-c2nnc(-c3ccccc3)o2)cc1	7	-7	-7	?	?
O=Cc1ccc(OCc2ccc3ccccc3c2)cc1	60*	50*	44	103*	16
C[C@H](CO)N1C[C@H](C)[C@H](CN(C)C(=O)C2CCOCC2)Oc2ncc(C#CCc3ccccc3)cc2C1=O	nt	-5	nt	nt	nt
COc1ccc(-c2noc(C3CCCN(C(=O)c4ccccc4)C3)n2)cc1 (stereo unspecified)	21	42*	22	51	0
COc1ccc(S(=O)(=O)N(C)C[C@H]2Oc3c(NC(=O)Nc4ccccc4)cccc3C(=O)N([C@@H](C)CO)C[C@@H]2C)cc1	nt	-5	nt	nt	nt
Cc1nn(-c2ccccc2)c(C)c1CN	-1	nt	0	-3	-1
Cc1cccc(NC(=O)/C=C/c2cccs2)n1	49	20	21	104*	nt
O=C(O)CC(C(=O)O)n1nc(-c2ccccc2)cc1-c1ccccc1 (stereo unspecified)	20	58*	15	3	nt
CC1=C(C(=O)OCc2ccccc2)C(c2ccc(Br)cc2)NC(=O)N1CCCCCC(=O)O (stereo unspecified)	3	90*	14	63	46*
Cc1cccc2c(=O)c(C(=O)NCCc3ccccc3)c[nH]c12	-8	52*	8	39	5
COc1ccccc1Nc1nc(N)nc(CSC(=S)N2CCCCC2)n1	-14	nt	6	16	35*
Cc1ccc(S(=O)(=O)Nc2ccc3c(c2)CC(=O)N([C@H](C)CO)C[C@@H](C)[C@@H](CN(C)S(=O)(=O)c2ccc(Cl)cc2)O3)cc1	nt	-1	nt	nt	nt

From PubChem
